Laboratory results from PubChem BioAssay AID1508600 (Functional Genomics Laboratory (NCATS/FGL), 2020).
Hit rate of the full screen: of about 53,000 sequences, about 3,700 (7%) were called active. The entries come from a sample that favours actives as a whole. A number with no mark means an inactive call.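 How the source made its calls: active means gene knockdowns whose robust z-score for IL-1 alpha signal is at least 2 or at most -2, so actives lie on both sides; inactive means the rest.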

assay: Components of the Cytosolic LPS Sensing Pathway: Gene Identification via Genome-wide siRNA Screen; settings: RAW264.7 macrophages, IL-1a HTRF, actives lie on both sides, screened at 100 nM (by protocol), cells primed 5 h with Pam3CSK4 first;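 further: robust z of the log signal after scaling to non-targeting control siRNA wells of the plate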
How it was run: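 RAW264.7; siRNA 100 nM final, RNAiMAX, 48h 37 degrees C; Pam3CSK4 5 h; LipidA + TransIT-TKO 24 h; IL-1a HTRF; CellTiter-Glo viability; robust z vs negative-control median.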

First: GGAUUAGGAAUCACAGUAGTT against Fam78a
Second: GGCCAAAAAGGAGGCACCATT against Rps15
The z-score of the first is higher: 0.675 for the first, 0.662 for the second.

Compared with GCAUUUUAAUGCGCCAGUUTT against Atp2c1, GGGAGCUUUGGAAAUUUUATT against Zbtb3 is higher in z-score: -0.164 for the first, 0.451 for the second.

First: CCUCUCCUGCUCUGACAUATT against Olfr933
Second: GGUGUUUGGCGAUAAUAAGTT against Zdhhc15
The z-score of the first is higher: 0.541 for the first, -0.237 for the second.

Compared with GGAAAGAAUAGCAGCGUGGTT against Echs1, GCGAGACAAUUGUUAUUGATT against Zmym2 is lower in z-score: 1.14 for the first, -1.05 for the second.

Compared with GGCCAUGGAAGCUGUUGCUTT against Pgam2, GGUUCAGUCAAGAAUUGCUTT against Clec4e is higher in z-score: -0.264 for the first, 1.68 for the second.

Going from GCUGUCGAUAGAAAAAAUCTT against Scml2 to GGGCAAUUUGUUCGACCCATT against Abca2, the z-score falls from 0.566 to -0.14.

First: GGGCCUGGAAAACAUUGACTT against Ndufa1
Second: CCUUCAACACCAGUUUGGGTT against Olfr1393
The z-score of the first is lower: -0.316 for the first, 0.45 for the second.

Compared with GGCCUGUGGAAGAAAUACGTT against Pdhb, GGAAACAUGUCCUCACACATT against Top3b is lower in z-score: 1.82 for the first, 1.41 for the second.

Going from GGCUCAUUUGCUGAGUGUGTT against Fscn2 to GCCGGUAAAAUUAAGGUGATT against Cyp2j9, the z-score falls from 1.68 to -0.13.

First: GGGUUUGGUCUCAUAUAAATT against Samd7
Second: GCAGAAGUCGAGCUAUGUUTT against Zfp365
The z-score of the first is higher: -0.618 for the first, -1.21 for the second.

Compared with GGGAUAAUAAUGUUGAUUGTT against Mrc1, GCAUACCUCCGUAUUGUGATT against Snx30 is lower in z-score: -0.152 for the first, -0.868 for the second.

First: GAUCAUCACAGAGGUCCAGTT against Fabp6
Second: GGUGAUGGGCAAGGUGUUCTT against Syvn1
The z-score of the first is higher: 0.308 for the first, 0.25 for the second.

Going from CGGUACAAGCUAGACCUCATT against Mettl26 to CCAAUACUACAUAAUGUCUTT against Abcc12, the z-score falls from 0.493 to -0.354.

Compared with GGAAUUCCCAAAACUACUGTT against Tbck, GGAAUGUCGAAGAAAAUGCTT against Adam15 is higher in z-score: -1.28 for the first, -0.197 for the second.

Going from GCGCAAUAAGAUCUUCAUGTT against Ddx55 to GGCACUUUCCCUAUAUUGUTT against Col26a1, the z-score falls from 0.454 to -1.57.

Going from CCUACGACUUCUACUACAUTT against Chst8 to GGAGUGCGGACGAUAAUACTT against Ppp1r3f, the z-score falls from 1.69 to -1.97.

First: GUAUUGGAUACGAAGCAGATT against Defb2
Second: GGACAUGUGGAAAUGGAUATT against Arhgap4
The z-score of the first is lower: -0.154 for the first, 1.97 for the second.

Going from GGGAAGAAGAUGGAAUUUATT against Smoc1 to CGGGCUGCUACGAAAAAGUTT against Tspan9, the z-score falls from 1.22 to 0.152.

First: GGAAACACGUCUCCUCCAUTT against Krt87
Second: CGCACAAAGGAUUUUUGUATT against Epha7
The z-score of the first is higher: 1.26 for the first, -0.064 for the second.

Compared with GGUGUGAUUGAAGAAGCGGTT against Gpr37, GUGCCUCUCAUCACUAUCUTT against Olfr571 is higher in z-score: -0.463 for the first, 0.501 for the second.

Going from GGAAACCCAGAGCAGCAGATT against Tdg to GGAGCUCAAACAGGAGAACTT against Lhfpl4, the z-score rises from -1.01 to 0.383.

Compared with GGUAUUUGCUGAACUGUUUTT against Ckmt1, GGCUUAACAGAGAAACACCTT against Lrrc49 is higher in z-score: -0.931 for the first, 0.563 for the second.

Going from GAAUGUCUGAGCAAGGAGGTT against Arpp21 to GCUCAUGUAGGAUGUAUAUTT against Olfr146, the z-score falls from 0.227 to -0.483.

Going from GCAGAUGUACUCUAAGGGUTT against Adam23 to CGCCAUAGUUGGUUUUGUUTT against Scamp4, the z-score rises from 1.17 to 1.2.

Going from GCGACUACAAGGAUACCCUTT against Krt71 to GGCCAGUGAGCAGCAUUAUTT against Krt222, the z-score rises from 0.169 to 0.787.

Going from CCGCUCUUUUACAGCUGGATT against Rsl1d1 to GCAUAACUCCCAUCCAUAGTT against Glra2, the z-score falls from 1.99 to -0.622.

Going from CCUUUUUUUGGUAACUCGUTT against Sox11 to CCUACAGAAUAGAAAAUUCTT against Elmod2, the z-score falls from -0.0308 to -0.161.

Compared with GGAUGGACUAAAUGAUGAUTT against Ythdf2, GGAUUCUGUGCUUUCCUGGTT against Pomt2 is lower in z-score: -0.00923 for the first, -0.77 for the second.

First: CCUGCAUCGUACGCUACUUTT against Pcgf2
Second: GCCAAAUUAGCAGCUUGUGTT against Rln3
The z-score of the first is lower: -1.83 for the first, -0.0674 for the second.

Compared with CGUACAACCUCAAGGUUCUTT against Lag3, GGCAAAAUUAGCAUCAAAGTT against Slc22a3 is higher in z-score: -1.68 for the first, 0.577 for the second.

First: GCCUAGACCUAAGCAUAGCTT against Prpmp5
Second: GGCCCUGUUAGUGCUAUACTT against Amh
The z-score of the first is higher: 0.228 for the first, -1.15 for the second.

Going from GGAAGAUUGAAAUAGGCGATT against Mecom to GGAAAAGGCCGAUUUCGUGTT against Dixdc1, the z-score rises from -1.25 to 0.556.

Going from GGCAGUAGUGAACAGAGACTT against Krt222 to GCUGACUCCGUGUUUUUAATT against Arhgef18, the z-score falls from -0.199 to -0.539.

First: GGGCUCUUGUGUUAAGGCATT against Krt27
Second: GGAGCUAGAACUCAAUGAATT against Lingo1
The z-score of the first is lower: -0.119 for the first, 0.65 for the second.

Compared with CCUCAUAGCCAGUCUUUUUTT against Pafah2, GUCCUAAAACGAGUGAGAGTT against Trib3 is lower in z-score: -0.553 for the first, -0.793 for the second.

Compared with GGACACAGCAAGGAAGAAATT against Mad2l1bp, GGACAGGUACUUUUCCCUGTT against Gnpda2 is lower in z-score: 0.335 for the first, -1.19 for the second.

Compared with CCAGUCAUUGUGCUUGUUATT against Sox12, GGAGGACGUAUCAUUACAUTT against Twf1 is higher in z-score: 0.929 for the first, 1.95 for the second.

Compared with GGAGGAUAUAAAAAAGAAGTT against L2hgdh, GCCAAGGACUCAGUGAAUGTT against Iqsec2 is lower in z-score: 0.00317 for the first, -1.19 for the second.

Going from GGUCCUCUCAGACAUGAAGTT against Pagr1a to GCGGUAAGAACGUGGAACUTT against Tent5b, the z-score rises from -0.237 to 0.536.

First: GCAUGAAGAGGCAAAGGCUTT against Igfbp1
Second: GGAAGUUAAUGGGUAAAGUTT against Olfr365
The z-score of the first is higher: -0.555 for the first, -1.67 for the second.

Going from GGACAAAACUAAACAGCAATT against Smarcal1 to GGGCUUUCUUGGUUUUAUCTT against Depp1, the z-score rises from -0.662 to -0.377.

Going from GUCGCAUCUCCAAAAAUGGTT against Olfr340 to GGAUCCUCUCAUUAAGAAATT against Gabra1, the z-score rises from -1.46 to -1.15.

First: CGACUUCGCCUUAUGAGAUTT against Tst
Second: GGUUGAUCCAAAAGAUUACTT against Rp2
The z-score of the first is lower: -1.19 for the first, 0.557 for the second.

Compared with GGUCAUGAAAAAUGACAGCTT against Klra2, GGAAGAAGAGGAUGAGAUUTT against Clcn6 is lower in z-score: 0.126 for the first, -1.73 for the second.

GGCUCACAAUUGCUGUGUATT against Psg23 gave a z-score of -0.566.

For CCUUAUAGUCCAGUAUUUUTT against Slf2, the z-score was 2.71 (active).
In the case of GGAAGAGGUCUUUAAUACATT against Kif4, the z-score was 2.86 (active).
With GGACAGAUGAUGAAGUUGUTT against Hsp90b1 the z-score was -2.24 (active).
In the case of CCCAGUGUCAUUCAGUAUUTT against Phactr3, the z-score was 2.13 (active).
For GCAAUUUGAGCAGUAUGUATT against Cpsf7, the z-score was -2.85 (active).
With GGCUAAAUGCCGAUGUACUTT against Gapvd1 the z-score was 2.08 (active).
With CCUGACAGACCGACAAGUGTT against Hoxc11 the z-score was -2 (active).
With GCUGGCUAUACUUUACAACTT against Prkg1 the z-score was 2.11 (active).
For GGCUUUCUUCAACCUGAGUTT against Duoxa1, the z-score was -2.43 (active).
In the case of CGACAACAAUCUGGCCUAUTT against Ap2s1, the z-score was 2.09 (active).
In the case of GGAAGGAAGCUAAAAAACGTT against Gnl3, the z-score was 2.24 (active).
In the case of CCCUCCAUGGAAAUGACAUTT against Slit3, the z-score was 2.4 (active).
For CCCGCUAUUUGGUGCUAACTT against Amh, the z-score was 3.21 (active).
For GGCCCAACACCUUUAUCAUTT against Akt1, the z-score was 2.77 (active).
For GGUGCUCUCAAGUGGGAUUTT against Gm5114, the z-score was -2.15 (active).
With GGAUCUUCCUGGAUGCCAATT against Hps1 the z-score was -2.61 (active).
In the case of GUUGUGUUCUGAUUGUUUUTT against Olfr1020, the z-score was 2.03 (active).
For GGGCAAGUUCCAUCUCCUUTT against Cdc42ep2, the z-score was -2.2 (active).
In the case of GCAAGUGAGUUAGCAGUCATT against Atp2c1, the z-score was -2.23 (active).
